Laboratory results reported in PubChem BioAssay AID1159580 (chemical genetic matrix, 2015).
The whole screen tested about 5,500 compounds, of which about 2,000 (36%) were called active. Inconclusive results (about 18%) are left out. Cut-off read from the data, not from the text of the source: active = normalized growth mostly below about 0.91 (no sharp cut-off); inconclusive = no clear call, values can overlap the other calls; inactive = mostly above about 0.92. This is one part of the list.

Experiment: chemical genetic growth profiling, strain panel (AID 1159580);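 note: tested at 20 µM; growth read once vehicle control cultures reached saturation at 30 °C; 1 = growth at the plate median or of vehicle wells; lower values mean less growth of the strain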
Conditions: growth OD

Measured: normalized growth

Oc1cccc2cccnc12
active: S. cerevisiae deletion strains, locus YKL009W, strain mrt4, stronger effect = lower value 0.741 | S. cerevisiae deletion strains, locus YKL068W, stronger effect = lower value 0.0531 | S. cerevisiae deletion strains, locus YKL085W, strain MDH1 (second series), stronger effect = lower value 0.0521 | S. cerevisiae deletion strains, locus YKL085W, strain MDH1, stronger effect = lower value 0.0521 | S. cerevisiae deletion strains, locus YKL160W, strain elf1, stronger effect = lower value 0.0679 | S. cerevisiae deletion strains, locus YKL190W, strain CNB1, stronger effect = lower value 0.0517 | S. cerevisiae deletion strains, locus YKR001C, strain vps1, stronger effect = lower value 0.0622 | S. cerevisiae deletion strains, locus YKR026C, strain gcn3, stronger effect = lower value 0.356 | S. cerevisiae deletion strains, locus YKR091W, strain srl3, stronger effect = lower value 0.5 | S. cerevisiae deletion strains, locus YLL001W, strain dnm1, stronger effect = lower value 0.0604 | S. cerevisiae deletion strains, locus YLL026W, stronger effect = lower value 0.0573 | S. cerevisiae deletion strains, locus YLL041C, strain sdh2, stronger effect = lower value 0.132 | S. cerevisiae deletion strains, locus YLR027C, strain aat2, stronger effect = lower value 0.0569 | S. cerevisiae deletion strains, locus YLR039C, strain RIC1, stronger effect = lower value 0.0939 | S. cerevisiae deletion strains, locus YLR058C, strain SHM2, stronger effect = lower value 0.786 | S. cerevisiae deletion strains, locus YLR102C, strain apc9, stronger effect = lower value 0.0613 | S. cerevisiae deletion strains, locus YLR221C, strain rsa3, stronger effect = lower value 0.0643 | S. cerevisiae deletion strains, locus YLR258W, strain gsy2, stronger effect = lower value 0.0623 | S. cerevisiae deletion strains, locus YLR262C, strain YPT6 (second series), stronger effect = lower value 0.0792 | S. cerevisiae deletion strains, locus YLR262C, strain YPT6, stronger effect = lower value 0.124 | S. cerevisiae deletion strains, locus YLR268W, strain sec22, stronger effect = lower value 0.0693 | S. cerevisiae deletion strains, locus YLR320W, strain mms22, stronger effect = lower value 0.0884 | S. cerevisiae deletion strains, locus YLR330W, strain CHS5, stronger effect = lower value 0.0553 | S. cerevisiae deletion strains, locus YLR342W, strain FKS1 (second series), stronger effect = lower value 0.0627 | S. cerevisiae deletion strains, locus YLR342W, strain FKS1, stronger effect = lower value 0.0636 | S. cerevisiae deletion strains, locus YLR357W, strain rsc2, stronger effect = lower value 0.117 | S. cerevisiae deletion strains, locus YLR370C, strain arc18, stronger effect = lower value 0.0611 | S. cerevisiae deletion strains, locus YLR371W, strain rom2, stronger effect = lower value 0.0611 | S. cerevisiae deletion strains, locus YLR384C, strain iki3, stronger effect = lower value 0.0615 | S. cerevisiae deletion strains, locus YLR418C, strain cdc73, stronger effect = lower value 0.0961 | S. cerevisiae deletion strains, locus YML016C, strain PPZ1, stronger effect = lower value 0.0529 | S. cerevisiae deletion strains, locus YML032C, strain rad52, stronger effect = lower value 0.385 | S. cerevisiae deletion strains, locus YML120C, strain ndi1, stronger effect = lower value 0.0583 | S. cerevisiae deletion strains, locus YML124C, strain tub3, stronger effect = lower value 0.0625 | S. cerevisiae deletion strains, locus YMR058W, strain fet3, stronger effect = lower value 0.0576 | S. cerevisiae deletion strains, locus YMR078C, strain ctf18, stronger effect = lower value 0.553 | S. cerevisiae deletion strains, locus YMR125W, strain sto1, stronger effect = lower value 0.0733 | S. cerevisiae deletion strains, locus YMR129W, stronger effect = lower value 0.0569 | S. cerevisiae deletion strains, locus YMR205C, strain PFK2, stronger effect = lower value 0.214 | S. cerevisiae deletion strains, locus YMR223W, strain ubp8, stronger effect = lower value 0.0625 | S. cerevisiae deletion strains, locus YMR231W, strain pep5, stronger effect = lower value 0.0683 | S. cerevisiae deletion strains, locus YMR307W, strain GAS1, stronger effect = lower value 0.108 | S. cerevisiae deletion strains, locus YNL067W, strain RPL9B, stronger effect = lower value 0.0496 | S. cerevisiae deletion strains, locus YNL071W, strain lat1, stronger effect = lower value 0.0618 | S. cerevisiae deletion strains, locus YNL209W, strain ssb2, stronger effect = lower value 0.0612 | S. cerevisiae deletion strains, locus YNL233W, strain BNI4, stronger effect = lower value 0.0522 | S. cerevisiae deletion strains, locus YNL248C, strain rpa49, stronger effect = lower value 0.0751 | S. cerevisiae deletion strains, locus YNL250W, strain rad50, stronger effect = lower value 0.0636 | S. cerevisiae deletion strains, locus YNL271C, strain bni1, stronger effect = lower value 0.0611 | S. cerevisiae deletion strains, locus YNL298W, strain CLA4, stronger effect = lower value 0.0629 | S. cerevisiae deletion strains, locus YNL307C, strain MCK1, stronger effect = lower value 0.0661 | S. cerevisiae deletion strains, locus YNL322C, strain KRE1 (second series), stronger effect = lower value 0.0706 | S. cerevisiae deletion strains, locus YNL322C, strain KRE1, stronger effect = lower value 0.0518 | S. cerevisiae deletion strains, locus YNR049C, strain mso1, stronger effect = lower value 0.0568 | S. cerevisiae deletion strains, locus YNR052C, strain pop2, stronger effect = lower value 0.749 | S. cerevisiae deletion strains, locus YOL006C, strain TOP1, stronger effect = lower value 0.113 | S. cerevisiae deletion strains, locus YOL147C, strain pex11, stronger effect = lower value 0.127 | S. cerevisiae deletion strains, locus YOR001W, strain rrp6, stronger effect = lower value 0.0671 | S. cerevisiae deletion strains, locus YOR061W, strain CKA2, stronger effect = lower value 0.0507 | S. cerevisiae deletion strains, locus YOR069W, strain VPS5, stronger effect = lower value 0.0519 | S. cerevisiae deletion strains, locus YOR070C, strain gyp1, stronger effect = lower value 0.0577 | S. cerevisiae deletion strains, locus YOR080W, strain dia2, stronger effect = lower value 0.0646 | S. cerevisiae deletion strains, locus YOR083W, strain WHI5, stronger effect = lower value 0.167 | S. cerevisiae deletion strains, locus YOR106W, strain vam3, stronger effect = lower value 0.0652 | S. cerevisiae deletion strains, locus YOR136W, strain idh2, stronger effect = lower value 0.0689 | S. cerevisiae deletion strains, locus YOR144C, strain elg1, stronger effect = lower value 0.712 | S. cerevisiae deletion strains, locus YOR184W, strain ser1, stronger effect = lower value 0.0694 | S. cerevisiae deletion strains, locus YOR265W, strain rbl2, stronger effect = lower value 0.0565 | S. cerevisiae deletion strains, locus YOR270C, strain vph1, stronger effect = lower value 0.0934 | S. cerevisiae deletion strains, locus YOR290C, strain snf2, stronger effect = lower value 0.0963 | S. cerevisiae deletion strains, locus YOR316C, strain cot1, stronger effect = lower value 0.0587 | S. cerevisiae deletion strains, locus YPL051W, strain arl3, stronger effect = lower value 0.063 | S. cerevisiae deletion strains, locus YPL055C, strain LGE1, stronger effect = lower value 0.0702 | S. cerevisiae deletion strains, locus YPL078C, strain atp4, stronger effect = lower value 0.0642 | S. cerevisiae deletion strains, locus YPL106C, strain sse1, stronger effect = lower value 0.104 | S. cerevisiae deletion strains, locus YPL240C, strain hsp82, stronger effect = lower value 0.112 | S. cerevisiae deletion strains, locus YPL241C, strain CIN2, stronger effect = lower value 0.0551 | S. cerevisiae deletion strains, locus YPR119W, strain clb2, stronger effect = lower value 0.0623 | S. cerevisiae deletion strains, locus YPR141C, strain kar3, stronger effect = lower value 0.0649 | S. cerevisiae deletion strains, locus YPR163C, strain tif3, stronger effect = lower value 0.0763 | S. cerevisiae deletion strains, locus YPR167C, strain met16, stronger effect = lower value 0.0614 | S. cerevisiae deletion strains, strain wtn01, stronger effect = lower value 0.0583 | S. cerevisiae strains, strain wild type, stronger effect = lower value 0.0541
inactive: S. cerevisiae deletion strains, locus YLR113W, strain HOG1, stronger effect = lower value 1.04 | S. cerevisiae deletion strains, locus YNL183C, strain NPR1, stronger effect = lower value 0.919 | S. cerevisiae deletion strains, locus YOL012C, strain htz1 0.214 | S. cerevisiae deletion strains, locus YOR231W, strain MKK1, stronger effect = lower value 0.916 | S. cerevisiae deletion strains, locus YPL256C, strain CLN2, stronger effect = lower value 0.971
